17 compounds from ChEMBL document CHEMBL1961873, “Compounds: GSK PKIS; Assays: Nanosyn kinase panel” (2012) can be followed below.

By inhibition is commonly meant the change of the read-out against control, counted positive when it falls.

The target of assay [1] is T1, Muscle, skeletal receptor tyrosine-protein kinase (Homo sapiens) (UniProt O15146).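 Note: reported value is the mean percent inhibition of MuSK kinase.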
T1 sequence (whole entry): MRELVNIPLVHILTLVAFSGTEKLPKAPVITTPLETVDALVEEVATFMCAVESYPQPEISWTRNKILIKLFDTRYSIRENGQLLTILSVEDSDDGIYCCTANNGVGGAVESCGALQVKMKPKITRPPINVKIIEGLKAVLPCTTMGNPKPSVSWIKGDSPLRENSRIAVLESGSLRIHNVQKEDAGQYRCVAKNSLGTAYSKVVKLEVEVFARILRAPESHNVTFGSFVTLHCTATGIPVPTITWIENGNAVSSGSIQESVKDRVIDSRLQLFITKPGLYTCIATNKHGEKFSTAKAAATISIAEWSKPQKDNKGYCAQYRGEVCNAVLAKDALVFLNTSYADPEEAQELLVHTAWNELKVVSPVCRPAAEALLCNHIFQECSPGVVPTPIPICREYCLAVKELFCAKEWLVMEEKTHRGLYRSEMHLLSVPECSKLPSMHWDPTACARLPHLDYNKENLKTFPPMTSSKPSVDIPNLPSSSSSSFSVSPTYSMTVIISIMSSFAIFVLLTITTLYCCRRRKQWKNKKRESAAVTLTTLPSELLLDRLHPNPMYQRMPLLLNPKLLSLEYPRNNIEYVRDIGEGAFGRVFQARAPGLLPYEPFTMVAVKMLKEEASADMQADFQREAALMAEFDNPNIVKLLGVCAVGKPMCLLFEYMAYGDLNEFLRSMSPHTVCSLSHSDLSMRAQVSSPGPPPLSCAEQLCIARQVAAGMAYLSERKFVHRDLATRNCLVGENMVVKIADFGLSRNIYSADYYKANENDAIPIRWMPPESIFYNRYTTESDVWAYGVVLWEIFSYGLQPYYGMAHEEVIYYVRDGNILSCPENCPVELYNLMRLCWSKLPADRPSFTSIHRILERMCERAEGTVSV
Particulars: at 1 µM.

Assay [2] deals with Platelet-derived growth factor receptor alpha (Homo sapiens) (UniProt P16234). Particulars: at 0.1 µM.
Platelet-derived growth factor receptor alpha (Homo sapiens), sequence (P16234 whole entry): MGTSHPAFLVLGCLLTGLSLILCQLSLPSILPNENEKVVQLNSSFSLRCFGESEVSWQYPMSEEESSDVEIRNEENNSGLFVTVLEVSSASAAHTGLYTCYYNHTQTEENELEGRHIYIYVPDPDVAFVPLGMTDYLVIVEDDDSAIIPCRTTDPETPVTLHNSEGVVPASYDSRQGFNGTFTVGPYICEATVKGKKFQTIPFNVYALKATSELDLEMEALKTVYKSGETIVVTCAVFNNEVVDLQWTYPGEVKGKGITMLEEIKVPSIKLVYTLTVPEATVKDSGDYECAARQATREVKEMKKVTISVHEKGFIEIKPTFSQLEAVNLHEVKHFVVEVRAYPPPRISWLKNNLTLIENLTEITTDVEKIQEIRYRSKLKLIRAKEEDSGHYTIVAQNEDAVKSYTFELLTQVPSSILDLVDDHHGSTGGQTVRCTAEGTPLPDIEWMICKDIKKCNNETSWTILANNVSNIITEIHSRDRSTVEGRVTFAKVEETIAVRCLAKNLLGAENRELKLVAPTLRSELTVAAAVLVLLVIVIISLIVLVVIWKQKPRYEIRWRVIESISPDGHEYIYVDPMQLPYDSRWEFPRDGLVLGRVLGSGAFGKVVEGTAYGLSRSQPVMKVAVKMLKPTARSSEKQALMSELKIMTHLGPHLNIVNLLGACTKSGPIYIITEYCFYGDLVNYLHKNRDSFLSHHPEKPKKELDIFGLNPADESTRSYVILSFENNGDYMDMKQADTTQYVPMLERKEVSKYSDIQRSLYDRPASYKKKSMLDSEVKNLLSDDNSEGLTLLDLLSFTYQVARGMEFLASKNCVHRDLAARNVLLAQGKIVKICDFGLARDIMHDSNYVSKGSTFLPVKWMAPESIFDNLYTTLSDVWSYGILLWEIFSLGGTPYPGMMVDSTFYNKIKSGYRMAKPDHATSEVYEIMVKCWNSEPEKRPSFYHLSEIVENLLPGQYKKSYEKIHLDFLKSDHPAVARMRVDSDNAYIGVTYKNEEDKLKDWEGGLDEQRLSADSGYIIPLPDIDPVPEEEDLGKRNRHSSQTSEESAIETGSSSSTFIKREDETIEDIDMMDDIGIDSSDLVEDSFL
Assay [3] has the same target. Particulars: at 1 µM.
For assay [4], the system named is Platelet-derived growth factor receptor alpha (Homo sapiens), P16234 [D842V]. Particulars: at 0.1 µM.
Platelet-derived growth factor receptor alpha (Homo sapiens), P16234 [D842V], sequence (P16234 whole entry D842V): as the sequence (P16234 whole entry) above, with D842V counted along it
For assay [5] the test system is unchanged. Particulars: at 1 µM.
Assay [6] has as its system Platelet-derived growth factor receptor alpha (Homo sapiens), P16234 [T674I]. Particulars: at 0.1 µM.
Assay [7] shares this test system. Particulars: at 1 µM.
The subject of assay [8] is Platelet-derived growth factor receptor alpha (Homo sapiens), P16234 [V561D]. As to conditions: at 0.1 µM.
For assay [9] the test system is unchanged. Particulars: at 1 µM.
The target of assay [10] is Platelet-derived growth factor receptor beta (Homo sapiens) (UniProt P09619). As to conditions: at 0.1 µM.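 Note: reported value is the mean percent inhibition of the kinase.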
Platelet-derived growth factor receptor beta (Homo sapiens), sequence (P09619 whole entry): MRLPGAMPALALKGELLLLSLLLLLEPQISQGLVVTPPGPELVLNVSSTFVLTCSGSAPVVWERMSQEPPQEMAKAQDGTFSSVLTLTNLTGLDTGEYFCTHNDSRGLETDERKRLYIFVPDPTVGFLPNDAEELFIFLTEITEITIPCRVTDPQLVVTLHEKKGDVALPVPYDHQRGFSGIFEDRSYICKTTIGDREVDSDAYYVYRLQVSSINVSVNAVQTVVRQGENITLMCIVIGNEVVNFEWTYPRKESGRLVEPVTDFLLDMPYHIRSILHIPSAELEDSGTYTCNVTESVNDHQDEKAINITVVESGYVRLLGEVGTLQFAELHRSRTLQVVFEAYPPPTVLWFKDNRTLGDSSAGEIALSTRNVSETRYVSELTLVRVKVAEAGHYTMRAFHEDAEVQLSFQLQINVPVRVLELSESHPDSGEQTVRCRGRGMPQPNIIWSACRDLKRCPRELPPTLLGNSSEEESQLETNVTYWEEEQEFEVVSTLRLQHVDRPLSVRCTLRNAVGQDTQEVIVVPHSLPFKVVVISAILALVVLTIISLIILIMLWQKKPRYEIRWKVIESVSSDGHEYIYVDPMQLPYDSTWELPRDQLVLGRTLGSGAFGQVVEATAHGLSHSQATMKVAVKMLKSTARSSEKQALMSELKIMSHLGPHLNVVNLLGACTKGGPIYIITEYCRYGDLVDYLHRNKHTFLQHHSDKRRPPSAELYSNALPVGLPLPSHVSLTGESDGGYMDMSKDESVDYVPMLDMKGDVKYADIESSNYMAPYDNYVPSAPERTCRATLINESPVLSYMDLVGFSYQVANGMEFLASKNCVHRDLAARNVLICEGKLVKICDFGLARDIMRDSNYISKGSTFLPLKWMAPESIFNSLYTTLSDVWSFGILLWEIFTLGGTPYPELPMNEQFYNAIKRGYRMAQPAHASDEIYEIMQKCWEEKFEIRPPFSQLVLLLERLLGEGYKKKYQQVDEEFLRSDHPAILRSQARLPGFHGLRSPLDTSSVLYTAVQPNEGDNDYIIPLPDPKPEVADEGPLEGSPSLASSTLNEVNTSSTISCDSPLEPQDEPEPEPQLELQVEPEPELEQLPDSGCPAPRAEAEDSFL

Platelet-derived growth factor receptor alpha (Homo sapiens), P16234 [T674I], sequence (P16234 whole entry T674I): as the sequence (P16234 whole entry) above, with T674I counted along it
Platelet-derived growth factor receptor alpha (Homo sapiens), P16234 [V561D], sequence (P16234 whole entry V561D): as the sequence (P16234 whole entry) above, with V561D counted along it

Turning to `Nc1nccc(C#Cc2cncnc2Nc2ccc(OCc3cccc(F)c3)c(Cl)c2)n1`, the inhibition in [1] came out at 5.94%; in assay [2], 15.4%; in assay [3], 15.5%; in assay [4] it was 4.4%; in [5], 4.87%; in assay [6], 5.45%. The inhibition in assay [7] is 7.68%; in [8] it was 4.25%; in assay [9], 4.88%; in assay [10] it was 7.6%.
Take `O=S(=O)(CCOCc1ccc(-c2ccc3ncnc(Nc4ccc(OCc5cccc(F)c5)c(Cl)c4)c3c2)o1)c1ccccc1`: the inhibition in assay [1] amounted to 5.38%; in [2], 4.21%; in [3], 10%; in [4] it was 0.75%; in assay [5] it was 1.61%; in [6], 6.02%. Further, the inhibition in assay [7] was 8.5%; in [8] it was 3.15%; in assay [9], 3.68%; in assay [10] it was 2.33%.
In the case of `Nc1nccc(-c2c(-c3ccc(F)cc3)ncn2CCCN2CCOCC2)n1`, the inhibition in assay [1] came out at 3.99%; in assay [2], 4.62%; in assay [3], 14.7%; in assay [4], 1.96%; in assay [5], 6.03%; in [6], 6.08%. The inhibition in assay [7] was 7.81%; in assay [8], 3.07%; in assay [9] it was 8.56%; in [10] it was 3.65%.
In the case of `COc1cc(Nc2nccc(-c3cnn4ncccc34)n2)cc(OC)c1`, the inhibition in assay [1] worked out at 42.5%; in assay [2] it was 19.5%; in [3], 61.9%; in assay [4] it was 12.6%; in [5] it was 60.8%; in [6], 29%. Besides, the inhibition was determined as 91.9% in assay [7], 37.5% in assay [8], 75.2% in [9] and 40.2% in assay [10].
In the case of `NS(=O)(=O)c1ccc(-c2cc3ccncc3cc2OCc2ccccc2)cc1`, the inhibition turned out to be 0.07% in [1]; 8.15% in [2]; 13.2% in assay [3]; 0.32% in assay [4]; 4.83% in [5]; 3.46% in assay [6]. Also, the inhibition in assay [7] came to 9.33%; in assay [8] it was 3.67%; in [9], 6.32%; in [10] it was 3.66%.
On to `Cc1ccc(NC(=O)CC2CC2)cc1-c1ccc(C(=O)NCC2CC2)cc1`, for which the inhibition worked out at 5.33% in assay [1]; 8.04% in assay [2]; 13.8% in assay [3]; 2.79% in assay [4]; 4.37% in assay [5]; 3.52% in [6]. Moreover, the inhibition in assay [7] was 9.3%; in assay [8] it was 4.68%; in assay [9], 5.09%; in assay [10] it was 4.05%.
Regarding `CCn1c(-c2nonc2N)nc2c(C#CC(C)(C)O)nc(OCCNC)cc21`, the inhibition was 3.32% in [1]; 3.73% in [2]; 16.3% in assay [3]; 5.07% in assay [4]; 17.5% in assay [5]; 2.61% in [6]. In addition, the inhibition turned out to be 14.2% in [7], 3.69% in assay [8], 11.1% in assay [9] and 3.31% in assay [10].
For the compound `OCc1ccc(-c2nc(-c3ccccn3)c(-c3ccc4c(c3)OCO4)[nH]2)cc1`, the inhibition in assay [1] is 3.91%; in assay [2], 9.57%; in assay [3], 12.2%; in assay [4], 4.62%; in assay [5] it was 6.61%; in assay [6] it was 6.55%. Moreover, the inhibition in assay [7] amounted to 6.47%; in assay [8], 3.57%; in [9], 7.37%; in assay [10] it was 4.87%.
For the compound `Oc1cccc(-c2nc(-c3ccccc3)[nH]c2-c2ccncc2)c1`, the inhibition in assay [1] stood at 8.69%; in assay [2], 8.99%; in [3], 18.5%; in assay [4], 4%; in assay [5], 13.2%; in assay [6], 5.63%. Also, the inhibition in assay [7] stood at 5.18%; in assay [8], 2.42%; in [9], 9.69%; in [10], 5.66%.
Consider `COc1ccc(-c2nn3ncccc3c2-c2ccnc(Nc3cccc(C(F)(F)F)c3)n2)cc1`, for which the inhibition in assay [1] is 1.14%; in [2] it was 1%; in assay [3] it was 5.9%; in assay [4], 1.64%; in assay [5] it was 3.19%; in [6], 2.26%. Besides, the inhibition in [7] was 5.13%; in [8], 1.12%; in [9], 5.31%; in assay [10], -0.23%.
On to `COc1cc2ncnc(Nc3ccc(C)c(O)c3)c2cc1OC`, for which the inhibition in [1] was 7.42%; in assay [2] it was 85.7%; in assay [3] it was 93.9%; in assay [4] it was 94.2%; in assay [5] it was 98%; in assay [6], 6.7%. For the same compound, the inhibition turned out to be 16.9% in assay [7], 89.4% in assay [8], 97.8% in [9] and 33.2% in assay [10].
`COc1cc(/C=N/Nc2ncnc3c2cnn3C(C)C)ccc1O`: the inhibition in assay [1] is 53.2%; in [2], 17.4%; in assay [3], 64.7%; in assay [4] it was 13.3%; in [5], 61.1%; in assay [6], 3.82%. For the same compound, the inhibition is 4.12% in [7], 12.3% in [8], 54.8% in [9] and 8.52% in assay [10].
As for `[O-][S+]1CCN(Cc2ccc(-c3ccc4ncnc(Nc5ccc(OCc6ccccc6)c(Cl)c5)c4c3)o2)CC1`, the inhibition was found to be 1.01% in assay [1]; 6.03% in [2]; 11.8% in [3]; 0.45% in [4]; 1.95% in assay [5]; 3.64% in [6]. For the same compound, the inhibition in assay [7] came to 7.9%; in [8] it was 3.07%; in [9], 6.09%; in [10] it was 3.07%.
As for `Cc1nc(-c2ccccc2)n2nc(NCCCN3CCOCC3)ncc12`, the inhibition in assay [1] was 5.56%; in assay [2], 3.35%; in assay [3] it was 9.81%; in [4], 0.64%; in assay [5], 6.14%; in assay [6], 3%. Further, the inhibition turned out to be 5.5% in assay [7], 2.27% in assay [8], 3.3% in assay [9] and 1.99% in assay [10].
For the compound `CN(C)CCCn1c(-c2nonc2N)nc2cnccc21`, the inhibition was found to be 4.01% in assay [1]; 6.93% in assay [2]; 8.22% in [3]; 2.47% in [4]; 3.67% in assay [5]; 4.13% in assay [6]. Further, the inhibition in assay [7] came out at 7.54%; in assay [8], 1.59%; in [9], 4.37%; in assay [10], 5.05%.
Take `CN(C)C(=O)O[C@H]1CN[C@H](C#Cc2cc3ncnc(Nc4ccc(OCc5cccc(F)c5)c(Cl)c4)c3s2)C1`: the inhibition in assay [1] was determined as 3.36%; in [2], 6.77%; in assay [3], 11.1%; in [4], 3.09%; in assay [5] it was 1.15%; in assay [6], 5.6%. The inhibition was 4.48% in assay [7], 4.17% in [8], 7.24% in assay [9] and 2.18% in assay [10].
With `COc1ccc2ncnc(Nc3ccc(OCc4ccccc4)cc3)c2c1`, the inhibition in assay [1] amounted to 1.74%; in assay [2] it was 4.33%; in assay [3], 12.2%; in [4] it was 0.76%; in [5] it was 1.54%; in assay [6], 2.64%. In addition, the inhibition in assay [7] worked out at 4.95%; in assay [8], 1.76%; in assay [9], 4.16%; in assay [10], 0.54%.
